Measurements reported in the supplement of paper PMC8253809.
Where “and” joins values, the source holds several entries; their conditions need not be identical. Equal entries are not always repeated.

Tests used:
Assay in all cases: growth inhibition (% activity, log2 RLU normalised to DMSO / staurosporine); higher = more growth inhibition
Details in all cases: 33 µM
DIPGX29 = tested on: DIPGX29 (H3.3 K27M diffuse intrinsic pontine glioma line)
Procedure, shortened: (§1)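 Approved drugs, at a single final concentration of about 33 μM, were applied in triplicate to pHGG cell lines and H9-derived neural stem cells for 7 days at 37 °C, 5% CO2. The growth-inhibition value is the replicate median of log2-transformed CellTiter-Glo luminescence normalised per plate to % activity between solvent and positive control wells.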

DIPGX37 = tested on: DIPGX37 (H3.3 K27M diffuse intrinsic pontine glioma line)
Procedure, shortened: as §1

DIPGX7 = tested on: DIPGX7 (H3.3 K27M diffuse intrinsic pontine glioma line)
Procedure, shortened: as §1

DIPGX9 = tested on: DIPGX9 (diffuse intrinsic pontine glioma line)
Procedure, shortened: as §1

HGGX39 = tested on: HGGX39 (paediatric high-grade glioma line)
Procedure, shortened: as §1

HGGX6 = tested on: HGGX6 (H3.3 G34R paediatric high-grade glioma line)
Procedure, shortened: as §1

HNSC = tested on: HNSC
Procedure, shortened: as §1

SUDIPGIV = tested on: SUDIPGIV (diffuse intrinsic pontine glioma line)
Procedure, shortened: as §1

SUDIPGVI = tested on: SUDIPGVI (diffuse intrinsic pontine glioma line)
Procedure, shortened: as §1

SUDIPGXIII = tested on: SUDIPGXIII (diffuse intrinsic pontine glioma line)
Procedure, shortened: as §1

c1ccc(CN(CC2=NCCN2)c2ccccc2)cc1
growth inhibition (DIPGX29): 1.93%
growth inhibition (DIPGX37): 1.36%
growth inhibition (DIPGX7): 0.575%
growth inhibition (DIPGX9): 3.38%
growth inhibition (HGGX39): 1.53%
growth inhibition (HGGX6): 0.0328%
growth inhibition (HNSC): 0.623%
growth inhibition (SUDIPGIV): -2.17%
growth inhibition (SUDIPGVI): 3.06%
growth inhibition (SUDIPGXIII): 0.969%

C[C@@H]1C[C@H]2[C@@H]3C[C@H](F)C4=CC(=O)C=C[C@]4(C)[C@@]3(F)[C@@H](O)C[C@]2(C)[C@@]1(O)C(=O)CO
growth inhibition (DIPGX29): 2.44%
growth inhibition (DIPGX37): 5.42%
growth inhibition (DIPGX7): 0.269%
growth inhibition (DIPGX9): 4.89%
growth inhibition (HGGX39): 3.56%
growth inhibition (HGGX6): -0.761%
growth inhibition (HNSC): 5.26%
growth inhibition (SUDIPGIV): -0.633%
growth inhibition (SUDIPGVI): 0.461%
growth inhibition (SUDIPGXIII): -1.67%

COc1c2ccoc2cc2oc(=O)ccc12
growth inhibition (DIPGX29): 0.175%
growth inhibition (DIPGX37): -0.379%
growth inhibition (DIPGX7): 0.232%
growth inhibition (DIPGX9): 1.51%
growth inhibition (HGGX39): 1.71%
growth inhibition (HGGX6): 2.12%
growth inhibition (HNSC): -1.02%
growth inhibition (SUDIPGIV): 0.44%
growth inhibition (SUDIPGVI): 0.394%
growth inhibition (SUDIPGXIII): -0.028%

Clc1ccccc1C(c1ccccc1)(c1ccccc1)n1ccnc1
growth inhibition (DIPGX29): 3.31%
growth inhibition (DIPGX37): 0.662%
growth inhibition (DIPGX7): 3.85%
growth inhibition (DIPGX9): 6.07%
growth inhibition (HGGX39): 16.9%
growth inhibition (HGGX6): 14.3%
growth inhibition (HNSC): 31.3%
growth inhibition (SUDIPGIV): 26.9%
growth inhibition (SUDIPGVI): 2.55%
growth inhibition (SUDIPGXIII): 42.1%

Cc1nc(Nc2ncc(C(=O)Nc3c(C)cccc3Cl)s2)cc(N2CCN(CCO)CC2)n1
growth inhibition (DIPGX29): 8.3%
growth inhibition (DIPGX37): -3.6%
growth inhibition (DIPGX7): 2.53%
growth inhibition (DIPGX9): 12.4%
growth inhibition (HGGX39): 15.6%
growth inhibition (HGGX6): 10.8%
growth inhibition (HNSC): 20%
growth inhibition (SUDIPGIV): -0.76%
growth inhibition (SUDIPGVI): 2.41%
growth inhibition (SUDIPGXIII): 2.8%

CN(C)CCC(c1ccc(Cl)cc1)c1ccccn1 (racemic)
growth inhibition (DIPGX29): 1.65%
growth inhibition (DIPGX37): 2.71%
growth inhibition (DIPGX7): 2.71%
growth inhibition (DIPGX9): 1.38%
growth inhibition (HGGX39): 3.68%
growth inhibition (HGGX6): 0.339%
growth inhibition (HNSC): 4.41%
growth inhibition (SUDIPGIV): 1.92%
growth inhibition (SUDIPGVI): 4.15%
growth inhibition (SUDIPGXIII): -0.538%

Nc1[nH]cnc2ncnc1-2
growth inhibition (DIPGX29): -2.79% and 0.888% and 0.703%
growth inhibition (DIPGX37): -2.72% and -1.28% and 1.74%
growth inhibition (DIPGX7): -0.783% and 2.97% and -0.884%
growth inhibition (DIPGX9): -3.07% and 2.41% and -1.07%
growth inhibition (HGGX39): -1.64% and 3.54% and 2.19%
growth inhibition (HGGX6): -4.48% and -0.101% and -1.37%
growth inhibition (SUDIPGIV): -2.98% and 0.339% and 0.701%
growth inhibition (SUDIPGVI): -1.95% and 3.66% and 1.39%
growth inhibition (SUDIPGXIII): -0.991% and 0.292% and 0.516%

CC(=O)O[C@H]1CC[C@@]2(C)C(=CC[C@@H]3[C@@H]2CC[C@]2(C)C(c4cccnc4)=CC[C@@H]32)C1
growth inhibition (DIPGX29): 0.369%
growth inhibition (DIPGX37): -0.0357%
growth inhibition (DIPGX7): -0.259%
growth inhibition (DIPGX9): 0.906%
growth inhibition (HGGX39): 2.75%
growth inhibition (HGGX6): -0.409%
growth inhibition (HNSC): -1.27%
growth inhibition (SUDIPGIV): -0.864%
growth inhibition (SUDIPGVI): -0.189%
growth inhibition (SUDIPGXIII): -0.391%

O=C(O)C1=CO[C@@H](O[C@@H]2O[C@H](CO)[C@@H](O)[C@H](O)[C@H]2O)[C@@H]2C(CO)=CC[C@H]12
growth inhibition (DIPGX29): -3.84%
growth inhibition (DIPGX37): -2.61%
growth inhibition (DIPGX7): -0.0942%
growth inhibition (DIPGX9): -1.59%
growth inhibition (HGGX39): -2.13%
growth inhibition (HGGX6): -4.13%
growth inhibition (HNSC): 9.11%
growth inhibition (SUDIPGIV): -1.22%
growth inhibition (SUDIPGVI): -7.67%
growth inhibition (SUDIPGXIII): -1.52%

CC(=O)O[C@]1(C(C)=O)CC[C@H]2[C@@H]3C[C@H](C)C4=CC(=O)C=C[C@]4(C)[C@@]3(F)[C@@H](O)C[C@@]21C
growth inhibition (DIPGX29): 1.69%
growth inhibition (DIPGX37): 3.28%
growth inhibition (DIPGX7): 0.393%
growth inhibition (DIPGX9): 5.69%
growth inhibition (HGGX39): 4.16%
growth inhibition (HGGX6): -1.08%
growth inhibition (HNSC): 0.0126%
growth inhibition (SUDIPGIV): -1.42%
growth inhibition (SUDIPGVI): 3.88%
growth inhibition (SUDIPGXIII): 1.16%

N=C(N)c1ccc2cc(OC(=O)c3ccc(N=C(N)N)cc3)ccc2c1
growth inhibition (DIPGX29): -0.193%
growth inhibition (DIPGX37): -3.07%
growth inhibition (DIPGX7): -0.0416%
growth inhibition (DIPGX9): -0.893%
growth inhibition (HGGX39): -0.167%
growth inhibition (HGGX6): 1.06%
growth inhibition (HNSC): 2.26%
growth inhibition (SUDIPGIV): 1.8%
growth inhibition (SUDIPGVI): 0.556%
growth inhibition (SUDIPGXIII): -0.295%

Cc1cc(C(C)(C)C)cc(C)c1CC1=NCCN1
growth inhibition (DIPGX29): -3.84%
growth inhibition (DIPGX37): -1.44%
growth inhibition (DIPGX7): -1.4%
growth inhibition (DIPGX9): -2.83%
growth inhibition (HGGX39): -0.405%
growth inhibition (HGGX6): -4.11%
growth inhibition (HNSC): 2.45%
growth inhibition (SUDIPGIV): 0.0122%
growth inhibition (SUDIPGVI): -2.26%
growth inhibition (SUDIPGXIII): -0.432%

O=C(OCC(O)CO)c1ccccc1Nc1ccnc2cc(Cl)ccc12 (centres undefined)
growth inhibition (DIPGX29): 0.939%
growth inhibition (DIPGX37): 1.64%
growth inhibition (DIPGX7): -1.23%
growth inhibition (DIPGX9): 1.63%
growth inhibition (HGGX39): 3.28%
growth inhibition (HGGX6): 1.2%
growth inhibition (HNSC): 0.63%
growth inhibition (SUDIPGIV): -4.61%
growth inhibition (SUDIPGVI): 2.77%
growth inhibition (SUDIPGXIII): 0.927%

COC(=O)[C@H](Cc1ccccc1)NC(=O)[C@@H](N)CC(=O)O
growth inhibition (DIPGX29): -2.32%
growth inhibition (DIPGX37): -1.81%
growth inhibition (DIPGX7): -2.17%
growth inhibition (DIPGX9): -2.28%
growth inhibition (HGGX39): -1.24%
growth inhibition (HGGX6): 0.801%
growth inhibition (HNSC): -5.7%
growth inhibition (SUDIPGIV): -2.58%
growth inhibition (SUDIPGVI): -1.43%
growth inhibition (SUDIPGXIII): -6.7%
